In assay [1] the target is Protein kinase C gamma type (Homo sapiens) (UniProt P05129). To be noted: at 1 µM.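 Also: each value is an averaged percent inhibition of the enzyme.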
For assay [2], the target named is T1, Protein kinase C iota type (Homo sapiens) (UniProt P41743).
T1 sequence (whole entry): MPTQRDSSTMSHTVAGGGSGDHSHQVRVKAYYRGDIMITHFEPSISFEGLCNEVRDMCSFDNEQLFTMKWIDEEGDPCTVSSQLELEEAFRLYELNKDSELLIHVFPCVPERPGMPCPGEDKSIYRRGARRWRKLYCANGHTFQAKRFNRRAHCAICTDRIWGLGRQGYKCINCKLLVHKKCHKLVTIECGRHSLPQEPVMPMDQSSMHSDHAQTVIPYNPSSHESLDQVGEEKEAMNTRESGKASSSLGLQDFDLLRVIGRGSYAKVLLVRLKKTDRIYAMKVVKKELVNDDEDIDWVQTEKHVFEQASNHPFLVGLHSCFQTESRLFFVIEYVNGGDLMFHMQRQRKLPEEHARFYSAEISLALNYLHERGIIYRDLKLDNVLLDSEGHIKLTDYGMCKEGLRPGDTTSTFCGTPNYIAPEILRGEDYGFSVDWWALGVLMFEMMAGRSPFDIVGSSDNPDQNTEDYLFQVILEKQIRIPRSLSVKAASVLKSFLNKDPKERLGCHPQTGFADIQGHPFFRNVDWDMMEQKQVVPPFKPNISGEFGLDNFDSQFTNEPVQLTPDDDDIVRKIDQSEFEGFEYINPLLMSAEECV
To be noted: at 0.1 µM.

The target of assay [3] is T1, Protein kinase C iota type (Homo sapiens). To be noted: at 1 µM.
Assay [4] deals with Protein kinase C theta type (Homo sapiens) (UniProt Q04759). The conditions noted are these: at 0.1 µM.
The target is the same in assay [5]. To be noted: at 1 µM.
Assay [6] deals with Protein kinase C beta type (Homo sapiens) (UniProt P05771). The conditions noted are these: at 0.1 µM.
For assay [7] the target is unchanged. The conditions noted are these: at 1 µM.
Assay [8] addresses T2, Serine/threonine-protein kinase D1 (Homo sapiens) (UniProt Q15139).
T2 sequence (whole entry): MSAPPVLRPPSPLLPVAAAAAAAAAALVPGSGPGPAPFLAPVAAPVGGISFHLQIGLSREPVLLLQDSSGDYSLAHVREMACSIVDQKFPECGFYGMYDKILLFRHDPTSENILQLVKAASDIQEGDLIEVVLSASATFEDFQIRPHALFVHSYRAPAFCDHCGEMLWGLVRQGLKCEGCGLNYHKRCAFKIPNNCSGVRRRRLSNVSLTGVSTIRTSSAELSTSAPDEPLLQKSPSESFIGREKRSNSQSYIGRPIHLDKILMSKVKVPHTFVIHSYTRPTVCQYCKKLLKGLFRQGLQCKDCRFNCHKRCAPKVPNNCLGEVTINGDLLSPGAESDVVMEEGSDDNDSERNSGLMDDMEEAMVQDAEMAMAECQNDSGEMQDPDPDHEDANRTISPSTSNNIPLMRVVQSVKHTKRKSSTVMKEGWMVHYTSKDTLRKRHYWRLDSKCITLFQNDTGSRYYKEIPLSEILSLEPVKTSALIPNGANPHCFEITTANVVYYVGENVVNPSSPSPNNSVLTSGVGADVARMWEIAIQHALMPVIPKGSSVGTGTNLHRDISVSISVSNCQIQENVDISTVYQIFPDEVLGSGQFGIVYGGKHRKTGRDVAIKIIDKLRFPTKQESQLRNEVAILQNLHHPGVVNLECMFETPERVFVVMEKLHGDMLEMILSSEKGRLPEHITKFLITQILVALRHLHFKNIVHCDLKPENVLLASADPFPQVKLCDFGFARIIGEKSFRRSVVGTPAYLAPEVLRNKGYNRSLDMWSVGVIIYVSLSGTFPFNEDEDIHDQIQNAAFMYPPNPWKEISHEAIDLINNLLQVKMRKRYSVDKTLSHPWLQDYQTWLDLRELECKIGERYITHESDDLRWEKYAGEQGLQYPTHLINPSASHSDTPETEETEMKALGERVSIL
To be noted: at 0.1 µM.

For assay [9], the target named is T2, Serine/threonine-protein kinase D1 (Homo sapiens). To be noted: at 1 µM.
The target in assay [10] is T3, Serine/threonine-protein kinase D2 (Homo sapiens) (UniProt Q9BZL6).
T3 sequence (whole entry): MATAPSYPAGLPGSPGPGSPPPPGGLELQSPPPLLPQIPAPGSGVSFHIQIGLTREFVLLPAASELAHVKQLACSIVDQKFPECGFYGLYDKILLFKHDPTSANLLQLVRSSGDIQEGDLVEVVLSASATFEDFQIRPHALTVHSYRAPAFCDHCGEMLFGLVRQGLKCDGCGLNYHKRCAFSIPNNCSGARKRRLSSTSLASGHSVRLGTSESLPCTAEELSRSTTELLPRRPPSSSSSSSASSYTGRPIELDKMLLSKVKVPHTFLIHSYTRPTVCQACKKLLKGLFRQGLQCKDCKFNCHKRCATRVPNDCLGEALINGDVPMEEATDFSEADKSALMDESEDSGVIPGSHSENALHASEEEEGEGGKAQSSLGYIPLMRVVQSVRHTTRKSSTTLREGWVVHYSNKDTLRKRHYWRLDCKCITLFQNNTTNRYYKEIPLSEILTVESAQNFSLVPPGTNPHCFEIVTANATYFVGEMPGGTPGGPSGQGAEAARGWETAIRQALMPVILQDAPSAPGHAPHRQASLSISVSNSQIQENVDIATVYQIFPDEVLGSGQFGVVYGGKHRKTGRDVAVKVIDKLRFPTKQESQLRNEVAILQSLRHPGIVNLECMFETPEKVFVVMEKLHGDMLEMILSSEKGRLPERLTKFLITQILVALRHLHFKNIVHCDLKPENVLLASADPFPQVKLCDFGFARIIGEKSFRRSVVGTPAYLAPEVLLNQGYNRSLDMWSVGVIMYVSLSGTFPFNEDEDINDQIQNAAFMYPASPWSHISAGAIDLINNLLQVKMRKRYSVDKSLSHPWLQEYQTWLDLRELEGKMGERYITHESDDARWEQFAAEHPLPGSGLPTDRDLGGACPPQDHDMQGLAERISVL
To be noted: at 0.1 µM.

Assay [11] has as its target T3, Serine/threonine-protein kinase D2 (Homo sapiens). The conditions noted are these: at 1 µM.
The target in assay [12] is T4, Serine/threonine-protein kinase D3 (Homo sapiens) (UniProt O94806).
T4 sequence (whole entry): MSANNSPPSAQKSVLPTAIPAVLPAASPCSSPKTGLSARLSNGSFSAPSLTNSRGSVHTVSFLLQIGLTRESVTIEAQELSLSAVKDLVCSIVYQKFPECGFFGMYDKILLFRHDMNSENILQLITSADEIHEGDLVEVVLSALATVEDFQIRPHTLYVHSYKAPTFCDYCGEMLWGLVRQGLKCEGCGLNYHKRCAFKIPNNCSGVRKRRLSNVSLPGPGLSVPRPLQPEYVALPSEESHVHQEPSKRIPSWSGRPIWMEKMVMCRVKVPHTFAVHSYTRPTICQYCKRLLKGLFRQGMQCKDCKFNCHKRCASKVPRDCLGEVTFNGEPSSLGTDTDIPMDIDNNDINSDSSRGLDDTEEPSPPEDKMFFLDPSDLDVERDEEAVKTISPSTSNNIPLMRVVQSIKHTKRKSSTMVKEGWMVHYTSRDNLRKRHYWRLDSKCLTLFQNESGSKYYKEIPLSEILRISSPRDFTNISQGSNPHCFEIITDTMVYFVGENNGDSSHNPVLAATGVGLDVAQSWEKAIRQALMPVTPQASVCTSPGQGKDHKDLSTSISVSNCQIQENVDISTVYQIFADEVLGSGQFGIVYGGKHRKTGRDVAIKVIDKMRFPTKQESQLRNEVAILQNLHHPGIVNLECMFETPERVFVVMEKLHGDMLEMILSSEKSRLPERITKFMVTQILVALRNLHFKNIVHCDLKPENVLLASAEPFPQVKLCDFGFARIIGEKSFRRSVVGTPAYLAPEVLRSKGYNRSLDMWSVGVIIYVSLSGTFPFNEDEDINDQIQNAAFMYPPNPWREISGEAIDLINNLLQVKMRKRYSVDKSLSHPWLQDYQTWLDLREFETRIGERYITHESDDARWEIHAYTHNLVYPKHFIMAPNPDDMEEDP
The conditions noted are these: at 0.1 µM.

For assay [13], the target named is T4, Serine/threonine-protein kinase D3 (Homo sapiens). To be noted: at 1 µM.
Assay [14] has as its target T5, cGMP-dependent protein kinase 1 (Homo sapiens) (UniProt Q13976).
T5 sequence (whole entry): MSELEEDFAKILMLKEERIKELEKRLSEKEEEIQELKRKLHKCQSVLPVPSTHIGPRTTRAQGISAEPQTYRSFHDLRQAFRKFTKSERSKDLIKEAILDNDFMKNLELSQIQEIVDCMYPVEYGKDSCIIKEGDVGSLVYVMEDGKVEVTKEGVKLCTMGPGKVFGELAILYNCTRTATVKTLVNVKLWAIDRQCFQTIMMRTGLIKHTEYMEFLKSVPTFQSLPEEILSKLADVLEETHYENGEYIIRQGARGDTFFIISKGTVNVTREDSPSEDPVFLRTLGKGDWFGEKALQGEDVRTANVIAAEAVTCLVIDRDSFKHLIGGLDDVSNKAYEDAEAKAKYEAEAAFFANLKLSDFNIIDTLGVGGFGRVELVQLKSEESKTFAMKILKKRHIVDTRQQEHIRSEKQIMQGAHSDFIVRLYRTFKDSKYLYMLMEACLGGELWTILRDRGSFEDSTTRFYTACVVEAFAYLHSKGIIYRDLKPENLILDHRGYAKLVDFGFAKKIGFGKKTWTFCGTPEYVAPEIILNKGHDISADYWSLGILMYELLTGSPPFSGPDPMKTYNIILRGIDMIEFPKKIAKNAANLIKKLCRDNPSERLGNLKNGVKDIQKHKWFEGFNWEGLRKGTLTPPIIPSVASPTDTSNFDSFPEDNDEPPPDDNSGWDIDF
The conditions noted are these: at 0.1 µM.

For assay [15], the target named is T5, cGMP-dependent protein kinase 1 (Homo sapiens). The conditions noted are these: at 1 µM.
In assay [16] the target is T6, cGMP-dependent protein kinase 2 (Homo sapiens) (UniProt Q13237).
T6 sequence (whole entry): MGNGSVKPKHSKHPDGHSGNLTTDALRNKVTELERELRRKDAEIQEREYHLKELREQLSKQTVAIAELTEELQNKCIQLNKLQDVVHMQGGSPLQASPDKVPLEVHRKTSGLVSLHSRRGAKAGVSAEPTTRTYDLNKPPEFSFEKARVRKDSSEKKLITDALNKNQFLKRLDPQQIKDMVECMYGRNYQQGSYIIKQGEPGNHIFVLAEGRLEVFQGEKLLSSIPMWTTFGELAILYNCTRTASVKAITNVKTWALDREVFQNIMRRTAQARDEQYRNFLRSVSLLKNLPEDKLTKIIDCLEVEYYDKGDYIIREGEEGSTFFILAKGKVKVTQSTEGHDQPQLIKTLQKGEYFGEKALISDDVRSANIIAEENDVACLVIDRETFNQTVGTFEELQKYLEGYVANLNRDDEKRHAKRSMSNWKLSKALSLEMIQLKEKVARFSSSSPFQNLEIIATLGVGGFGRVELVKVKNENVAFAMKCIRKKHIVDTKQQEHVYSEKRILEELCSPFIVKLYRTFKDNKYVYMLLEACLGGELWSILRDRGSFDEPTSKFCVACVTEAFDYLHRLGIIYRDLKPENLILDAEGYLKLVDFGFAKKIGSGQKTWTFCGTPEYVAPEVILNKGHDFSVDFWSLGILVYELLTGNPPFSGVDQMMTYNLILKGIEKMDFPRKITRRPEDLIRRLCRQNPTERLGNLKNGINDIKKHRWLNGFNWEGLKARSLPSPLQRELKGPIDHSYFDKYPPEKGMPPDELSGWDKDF
The conditions noted are these: at 0.1 µM.

Assay [17] addresses T6, cGMP-dependent protein kinase 2 (Homo sapiens). To be noted: at 1 µM.
For assay [18], the target named is T7, cAMP-dependent protein kinase catalytic subunit PRKX (Homo sapiens) (UniProt P51817).
T7 sequence (whole entry): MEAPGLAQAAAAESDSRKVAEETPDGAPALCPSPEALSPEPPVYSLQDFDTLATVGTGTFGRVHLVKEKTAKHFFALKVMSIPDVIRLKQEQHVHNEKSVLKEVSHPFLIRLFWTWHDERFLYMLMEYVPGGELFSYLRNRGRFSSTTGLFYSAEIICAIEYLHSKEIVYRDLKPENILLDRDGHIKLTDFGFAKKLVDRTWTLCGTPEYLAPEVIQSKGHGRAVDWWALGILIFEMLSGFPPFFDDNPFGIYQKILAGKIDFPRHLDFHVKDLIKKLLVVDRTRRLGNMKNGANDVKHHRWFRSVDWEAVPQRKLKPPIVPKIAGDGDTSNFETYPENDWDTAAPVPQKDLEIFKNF
The conditions noted are these: at 0.1 µM.

Assay [19] concerns the target T7, cAMP-dependent protein kinase catalytic subunit PRKX (Homo sapiens). The conditions noted are these: at 1 µM.
The target of assay [20] is Rho-associated protein kinase 1 (Homo sapiens) (UniProt Q13464). To be noted: at 0.1 µM.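 Also: values are mean percent inhibition of ROCK1.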

As a reminder, the inhibition is the relative decrease from the control value, in per cent.

Protein kinase C theta type (Homo sapiens), sequence (Q04759 whole entry, looked up): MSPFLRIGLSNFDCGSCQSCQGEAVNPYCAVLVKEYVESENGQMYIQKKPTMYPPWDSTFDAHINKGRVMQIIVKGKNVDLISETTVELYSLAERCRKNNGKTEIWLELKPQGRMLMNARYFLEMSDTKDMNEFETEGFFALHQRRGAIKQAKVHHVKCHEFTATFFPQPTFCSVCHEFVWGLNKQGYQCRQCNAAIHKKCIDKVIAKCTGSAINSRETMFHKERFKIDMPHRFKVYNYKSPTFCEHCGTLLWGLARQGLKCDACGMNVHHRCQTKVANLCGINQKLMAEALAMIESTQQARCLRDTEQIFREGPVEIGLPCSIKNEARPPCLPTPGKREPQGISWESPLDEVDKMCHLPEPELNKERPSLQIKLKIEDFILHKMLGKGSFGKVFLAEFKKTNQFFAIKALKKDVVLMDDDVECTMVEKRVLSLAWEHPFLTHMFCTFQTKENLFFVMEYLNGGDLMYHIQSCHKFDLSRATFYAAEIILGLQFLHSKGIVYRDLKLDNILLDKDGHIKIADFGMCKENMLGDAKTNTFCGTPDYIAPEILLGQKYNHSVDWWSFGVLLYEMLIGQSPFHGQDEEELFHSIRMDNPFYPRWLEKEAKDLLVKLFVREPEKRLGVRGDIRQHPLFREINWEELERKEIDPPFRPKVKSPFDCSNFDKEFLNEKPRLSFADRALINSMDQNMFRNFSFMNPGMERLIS
Protein kinase C beta type (Homo sapiens), sequence (P05771 2-671 limits assumed): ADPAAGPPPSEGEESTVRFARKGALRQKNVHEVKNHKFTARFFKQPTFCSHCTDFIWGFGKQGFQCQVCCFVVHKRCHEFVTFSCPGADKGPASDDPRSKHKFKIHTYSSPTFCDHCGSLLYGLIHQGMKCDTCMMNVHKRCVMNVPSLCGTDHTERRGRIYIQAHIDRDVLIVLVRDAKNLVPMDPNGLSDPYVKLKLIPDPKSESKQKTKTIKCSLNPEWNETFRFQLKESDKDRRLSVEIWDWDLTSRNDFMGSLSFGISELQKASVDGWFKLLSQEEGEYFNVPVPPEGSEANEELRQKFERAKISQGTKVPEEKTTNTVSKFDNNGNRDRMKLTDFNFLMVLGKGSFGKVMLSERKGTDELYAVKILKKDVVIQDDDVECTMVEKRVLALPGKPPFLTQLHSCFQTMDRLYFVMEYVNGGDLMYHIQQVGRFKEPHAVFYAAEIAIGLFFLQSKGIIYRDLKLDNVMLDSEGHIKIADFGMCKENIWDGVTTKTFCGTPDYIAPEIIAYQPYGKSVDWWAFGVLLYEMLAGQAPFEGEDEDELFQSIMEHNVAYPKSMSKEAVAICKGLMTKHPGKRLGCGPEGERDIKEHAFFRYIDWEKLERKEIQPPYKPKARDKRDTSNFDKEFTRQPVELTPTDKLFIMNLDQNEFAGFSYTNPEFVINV
Rho-associated protein kinase 1 (Homo sapiens), sequence (Q13464 2-1354 limits assumed): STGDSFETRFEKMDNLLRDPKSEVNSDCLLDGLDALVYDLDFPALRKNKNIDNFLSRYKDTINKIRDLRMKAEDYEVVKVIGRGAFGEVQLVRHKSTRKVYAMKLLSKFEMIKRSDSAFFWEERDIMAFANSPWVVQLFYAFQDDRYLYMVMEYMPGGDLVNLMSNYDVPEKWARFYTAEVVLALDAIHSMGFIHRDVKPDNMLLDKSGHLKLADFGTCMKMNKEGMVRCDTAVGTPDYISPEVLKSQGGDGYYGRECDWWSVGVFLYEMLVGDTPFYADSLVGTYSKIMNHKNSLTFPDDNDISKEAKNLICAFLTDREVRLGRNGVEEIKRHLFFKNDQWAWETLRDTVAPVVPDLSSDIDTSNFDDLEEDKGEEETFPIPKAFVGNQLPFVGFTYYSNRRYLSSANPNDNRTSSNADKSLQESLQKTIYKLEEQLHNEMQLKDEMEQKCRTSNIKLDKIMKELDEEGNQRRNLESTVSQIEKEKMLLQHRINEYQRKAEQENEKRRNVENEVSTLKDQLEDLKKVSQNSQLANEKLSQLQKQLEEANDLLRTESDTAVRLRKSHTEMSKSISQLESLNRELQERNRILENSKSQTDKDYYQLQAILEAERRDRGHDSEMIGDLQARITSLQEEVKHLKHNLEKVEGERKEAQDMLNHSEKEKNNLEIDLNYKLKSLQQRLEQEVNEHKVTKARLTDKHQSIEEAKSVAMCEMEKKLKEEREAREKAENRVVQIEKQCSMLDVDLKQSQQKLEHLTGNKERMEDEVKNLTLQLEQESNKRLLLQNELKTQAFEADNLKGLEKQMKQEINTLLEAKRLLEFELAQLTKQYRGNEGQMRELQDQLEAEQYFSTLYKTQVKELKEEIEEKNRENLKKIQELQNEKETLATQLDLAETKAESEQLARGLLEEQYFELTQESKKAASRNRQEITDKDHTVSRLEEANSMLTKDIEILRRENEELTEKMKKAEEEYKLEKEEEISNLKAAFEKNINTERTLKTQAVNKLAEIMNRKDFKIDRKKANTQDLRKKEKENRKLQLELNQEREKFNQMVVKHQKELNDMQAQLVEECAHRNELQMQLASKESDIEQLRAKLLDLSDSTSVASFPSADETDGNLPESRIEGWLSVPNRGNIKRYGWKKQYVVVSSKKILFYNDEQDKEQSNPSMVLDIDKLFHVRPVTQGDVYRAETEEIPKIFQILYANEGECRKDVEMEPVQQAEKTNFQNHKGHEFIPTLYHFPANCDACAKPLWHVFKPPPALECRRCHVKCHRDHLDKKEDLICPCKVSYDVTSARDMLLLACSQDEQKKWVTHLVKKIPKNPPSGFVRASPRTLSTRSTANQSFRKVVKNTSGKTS

For `COc1ccc(-c2ccc3c(NC(=O)C4CC4)n[nH]c3n2)cc1`, the inhibition in assay [1] is 2.95%; in [2], 0.3%; in assay [3], -0.23%; in assay [4], 1.39%; in assay [5], 2.97%; in assay [6] it was 0.8%. Moreover, the inhibition in assay [7] stood at 0.48%; in assay [8], 2.32%; in assay [9], 1.39%; in [10], 1.92%; in assay [11], 1.69%; in assay [12] it was 1.45%. The inhibition in assay [13] is 1.7%; in assay [14], 1.26%; in [15], 1.97%; in [16], 0.63%; in assay [17], 0.65%; in assay [18] it was 1.66%. For the same compound, the inhibition in assay [19] was 3.81%; in assay [20], 0.53%.

(Values after ChEMBL document CHEMBL1961873, “Compounds: GSK PKIS; Assays: Nanosyn kinase panel” (2012).)
